The values that follow come from PubChem BioAssay (NCI).

Each structure is given as a SMILES string. About 83,000 compounds went through this panel and 20% of them were active in at least one assay; those are over-represented in the sample as a whole.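 Results are percent growth after 48 hours of single-concentration exposure. 100 means growth as in untreated cells, lower positive values show inhibition; negative values down to -100 show cell death.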 A number with no mark means an inactive call. Activity calls are given as the source filed them. How the source made its calls: active means growth percent below 10; inactive means the rest.

Among the test systems are DU-145 prostate; MALME-3M melanoma; MDA-MB-231 breast; RXF 393 renal; SF-268 CNS; SF-295 CNS; SF-539 CNS; UACC-257 melanoma; M14 melanoma; K-562 leukemia.
Holding throughout (experiment): NCI-60 one-dose screen, 48 h (100 = growth as untreated, 0 = no growth, -100 = all killed)
What all share (settings): 10 µM

Consider `CCN(CC)CCOc1ccc(C(=C(C)c2ccccc2)c2ccc(OCCN(CC)CC)cc2)cc1`, for which the growth in the assay with DU-145 prostate was 41.4%; in the assay with MALME-3M melanoma, -100% (active); in the assay on MDA-MB-231 breast it was -60.4% (active); in the assay on RXF 393 renal, -74.5% (active); in the assay with SF-268 CNS, 11.6%; in the assay with SF-295 CNS, -63.6% (active). For the same compound, the figures for the growth in the assay with SF-539 CNS, in the assay with UACC-257 melanoma and in the assay with M14 melanoma were -98.1% (active), -83.4% (active) and -53.5% (active), respectively.
Take `CC(=C(c1ccc(OCCCN(C)C)cc1)c1ccc(OCCCN(C)C)cc1)c1ccccc1`: the growth with DU-145 prostate is -100% (active); with MALME-3M melanoma, -98.6% (active); in the assay with MDA-MB-231 breast, -99.6% (active); in the assay on RXF 393 renal, -96.7% (active); in the assay with SF-268 CNS, -80.4% (active); with SF-295 CNS, -92.8% (active). Besides, the growth with SF-539 CNS was -100% (active); in the assay with UACC-257 melanoma, -88% (active); in the assay with M14 melanoma, -56.9% (active).
Consider `CC1(C)CC[C@]2(C(=O)Nc3ccccc3)CC[C@]3(C)C(=CC[C@@H]4[C@@]5(C)CC[C@H](N)C(C)(C)[C@@H]5CC[C@]43C)[C@H]2C1`, for which the growth was 26.6% in the assay with DU-145 prostate; 83.7% with MALME-3M melanoma; 71.7% with MDA-MB-231 breast; 59.8% in the assay on RXF 393 renal; 119% in the assay on SF-268 CNS; 52.7% with SF-295 CNS. Also, the growth in the assay on SF-539 CNS is 87.8%; in the assay with UACC-257 melanoma, 103%; in the assay on M14 melanoma, 82.4%.
On to `Cc1ccc(-c2cc(-c3cc4ccccc4nc3Cl)[nH]c(=S)n2)cc1`, for which the growth was 63.7% in the assay with DU-145 prostate; 18.6% in the assay with K-562 leukemia; 46% in the assay on MALME-3M melanoma; 28.1% with RXF 393 renal; 77.8% with SF-268 CNS; 45.1% in the assay on SF-295 CNS. Further, the results for the growth in the assay on SF-539 CNS, with UACC-257 melanoma and in the assay on M14 melanoma were 55.7%, 66.5% and 15.9%, respectively.
Consider `CCC(C)S(=O)(=O)c1oc(-c2ccc(C)cc2)nc1S(=O)(=O)c1ccccc1` (stereo unspecified), for which the growth was -89.6% (active) in the assay with DU-145 prostate; -96.4% (active) with MALME-3M melanoma; -88.1% (active) in the assay on MDA-MB-231 breast; -98% (active) in the assay on RXF 393 renal; -49.1% (active) with SF-268 CNS; 46.9% in the assay with SF-295 CNS. In addition, the growth with SF-539 CNS is -100% (active); in the assay on UACC-257 melanoma, -89.5% (active); in the assay with M14 melanoma it was -42% (active).
For the compound `COc1ccccc1NCc1ccc(CO)n1-c1ccc(C)cc1`, the growth with DU-145 prostate was 111%; in the assay on MALME-3M melanoma it was 98.4%; in the assay on MDA-MB-231 breast, 91.2%; in the assay with RXF 393 renal, 107%; with SF-268 CNS it was 94.7%; with SF-295 CNS it was 100%. Further, the growth with SF-539 CNS was 94.7%; in the assay on UACC-257 melanoma it was 109%; in the assay with M14 melanoma it was 101%.
For the compound `COc1ccc2[nH]c(O)c(N=NC(=O)COc3ccc(NC(=O)Nc4ccc(Cl)cc4)cc3)c2c1`, the growth in the assay on DU-145 prostate is 18.5%; with MALME-3M melanoma, -14.4% (active); with MDA-MB-231 breast it was -69.9% (active); in the assay with RXF 393 renal, 44.1%; with SF-268 CNS it was -10.3% (active); in the assay with SF-295 CNS, 14%. Also, the results for the growth with SF-539 CNS, with UACC-257 melanoma and with M14 melanoma were -39% (active), 51.8% and -27.2% (active), respectively.
With `COc1ccc2[nH]c(O)c(N=NC(=O)COc3ccc(NC(=O)Nc4ccc(Cl)c(Cl)c4)cc3)c2c1`, the growth with DU-145 prostate is -60.3% (active); with MALME-3M melanoma it was -79.6% (active); with MDA-MB-231 breast, -89.7% (active); in the assay on RXF 393 renal, -87.5% (active); in the assay with SF-268 CNS, 64.1%; in the assay with SF-295 CNS it was -45.5% (active). For the same compound, the growth in the assay on SF-539 CNS is -97.5% (active); in the assay with UACC-257 melanoma it was 11.3%; with M14 melanoma, -42.2% (active).
Take `CN1CCN(c2ccc(Nc3nc(NCCCNC(=O)c4ccccc4)c4sccc4n3)cc2)CC1`: the growth is 75.5% in the assay with DU-145 prostate; 46.1% in the assay with MALME-3M melanoma; 88.6% in the assay on MDA-MB-231 breast; 2.61% (active) in the assay on RXF 393 renal; 77.6% in the assay with SF-268 CNS; 85.9% in the assay with SF-295 CNS. In addition, the growth in the assay on SF-539 CNS was -89.5% (active); with UACC-257 melanoma, 32.5%; with M14 melanoma, 38.6%.
`CN1CCN(c2ccc(Nc3nc(NCCNC(=O)c4ccc(C(F)(F)F)cc4)c4sccc4n3)cc2)CC1`: the growth was 45.7% in the assay with DU-145 prostate; -100% (active) with MALME-3M melanoma; -36.1% (active) with MDA-MB-231 breast; -82.2% (active) in the assay on RXF 393 renal; 21.8% in the assay with SF-268 CNS; -62.7% (active) in the assay with SF-295 CNS. Moreover, the values for the growth in the assay with SF-539 CNS, in the assay with UACC-257 melanoma and in the assay on M14 melanoma were -99.7% (active), -93.4% (active) and -54.4% (active), respectively.
In the case of `CCCCCc1ccc(S(=O)(=O)N(C(C)=O)c2cc(-c3csc(N(C)C(C)=O)n3)ccc2N2CCN(C)CC2)cc1`, the growth with DU-145 prostate is 46.4%; in the assay on MALME-3M melanoma, -93.3% (active); in the assay with MDA-MB-231 breast, -5.42% (active); with RXF 393 renal it was -69.7% (active); in the assay on SF-268 CNS it was 65.9%; with SF-295 CNS it was -88.2% (active). Also, the growth with SF-539 CNS was -95.7% (active); in the assay with UACC-257 melanoma, -34.1% (active); with M14 melanoma it was -78.1% (active).
For the compound `CC(=O)Nc1nc(-c2ccc(N3CCN(C)CC3)c(NS(=O)(=O)c3cccc4c(N(C)C)cccc34)c2)cs1`, the growth is 76.2% in the assay on DU-145 prostate; -35.6% (active) with MALME-3M melanoma; 65% with MDA-MB-231 breast; 19.6% with RXF 393 renal; 78.5% in the assay on SF-268 CNS; -58.7% (active) with SF-295 CNS. For the same compound, the growth is 16% with SF-539 CNS, -6.28% (active) in the assay on UACC-257 melanoma and -57.5% (active) in the assay on M14 melanoma.
For the compound `CCN1CCN(c2ccc(NC(=O)Nc3ccc(-c4cc(C(=O)NC)c5ncccc5n4)cc3)cc2C(F)(F)F)CC1`, the growth is -100% (active) in the assay on DU-145 prostate; -100% (active) with MALME-3M melanoma; -100% (active) in the assay on MDA-MB-231 breast; -94.4% (active) in the assay with RXF 393 renal; -77.5% (active) in the assay on SF-268 CNS; -99% (active) in the assay with SF-295 CNS. Also, the values for the growth in the assay on SF-539 CNS, with UACC-257 melanoma and in the assay with M14 melanoma were -100% (active), -96.7% (active) and -100% (active), respectively.
`O=C(Nc1ccccc1)Nc1nc2ccccc2s1`: the growth with DU-145 prostate was 104%; in the assay with MALME-3M melanoma, -10.2% (active); with MDA-MB-231 breast, 79.5%; in the assay with RXF 393 renal, 110%; with SF-268 CNS it was 111%; with SF-295 CNS, 82.3%. The growth was 88.6% with SF-539 CNS, 20.8% in the assay with UACC-257 melanoma and 78.8% in the assay with M14 melanoma.
In the case of `CC(=O)NCC1=C(C)C=C2C(=O)[C@](C)(O)C3(CC3)C(C)=C21`, the growth in the assay on DU-145 prostate was -10.7% (active); with MALME-3M melanoma, -96.3% (active); in the assay with MDA-MB-231 breast, -61.5% (active); with RXF 393 renal it was -74.7% (active); in the assay on SF-268 CNS it was 18.3%; with SF-295 CNS it was -14.5% (active). The figures for the growth in the assay with SF-539 CNS, with UACC-257 melanoma and in the assay with M14 melanoma were -71.1% (active), -62% (active) and -69.1% (active), respectively.
On to `Cc1ccc(C(=O)NCCCNc2nc(Nc3ccc(N4CCN(C)CC4)cc3)nc3ccsc23)cc1`, for which the growth is 58.7% in the assay on DU-145 prostate; -94.8% (active) in the assay on MALME-3M melanoma; 44.4% in the assay on MDA-MB-231 breast; -53.1% (active) with RXF 393 renal; 60.4% in the assay with SF-268 CNS; 44.8% in the assay with SF-295 CNS. In addition, the results for the growth in the assay on SF-539 CNS, in the assay on UACC-257 melanoma and with M14 melanoma were -89.9% (active), -17.7% (active) and -7.88% (active), respectively.
As for `COc1cc(Cn2c(C(F)(F)F)cc3c(Cl)ncnc32)ccn1`, the growth with DU-145 prostate is -100% (active); with MALME-3M melanoma, 71.2%; with MDA-MB-231 breast it was 10.7%; with RXF 393 renal, 32.9%; in the assay on SF-268 CNS, -11% (active); in the assay with SF-295 CNS, 95%. Moreover, the growth with SF-539 CNS was 59.9%; with UACC-257 melanoma, 30.1%; in the assay on M14 melanoma, -25.6% (active).
On to `Cc1ccc(C(C)C)cc1NC(=O)c1ccccc1N(C)C`, for which the growth is 97.4% with DU-145 prostate; 88.3% with MALME-3M melanoma; 91.1% in the assay on MDA-MB-231 breast; 85.2% with RXF 393 renal; 95.8% in the assay on SF-268 CNS; 83.8% in the assay on SF-295 CNS. Besides, the figures for the growth with SF-539 CNS, with UACC-257 melanoma and with M14 melanoma were 96.9%, 86.5% and 93.9%, respectively.
With `O=C(Cn1cc(CSc2nnc3oc4ccccc4n23)nn1)Nc1ccc(Br)cc1`, the growth in the assay on DU-145 prostate was 92.3%; in the assay with MALME-3M melanoma it was 87.8%; in the assay on MDA-MB-231 breast, 35.5%; in the assay on RXF 393 renal it was 6.71% (active); in the assay with SF-268 CNS, 37.8%; in the assay on SF-295 CNS, 43.7%. Moreover, the growth was 29.9% in the assay on SF-539 CNS, 88.8% with UACC-257 melanoma and 98.8% in the assay on M14 melanoma.
